Among the test systems are NCI-H23 lung; NCI-H226 lung; NCI-H322M lung; HOP-62 NSCLC; NCI-H460 lung; HOP-92 NSCLC; NCI-H522 lung; A549/ATCC NSCLC; 786-0 renal; COLO 205 colon.
Holding throughout (test): NCI-60 one-dose screen, 48 h (100 = growth as untreated, 0 = no growth, -100 = all killed)
Common to all, as to conditions: 10 µM unless noted

About 83,000 compounds went through this panel and 20% of them were active in at least one assay; those are over-represented in the sample as a whole.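 A percent growth of 40 corresponds to 60% growth inhibition; 0 means no net growth; -100 means all cells died. Active threshold: below 10.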 A number with no mark means an inactive call. Activity calls are given as the source filed them.

Turning to `COc1cc([C@@H]2c3cc4c(cc3[C@H](OC(C)=O)[C@H]3COC(=O)[C@H]23)OCO4)cc(OC)c1OC`, the growth in the assay with NCI-H23 lung was 25%; in the assay on NCI-H226 lung, 76.4%; with NCI-H322M lung it was 42.7%; with HOP-62 NSCLC, 37.8%; in the assay on NCI-H460 lung, 9.09% (active); in the assay on HOP-92 NSCLC, 32.8%. Moreover, the growth in the assay with NCI-H522 lung is -4.13% (active); in the assay with A549/ATCC NSCLC it was 19.5%; in the assay on 786-0 renal, 20.5%; in the assay on COLO 205 colon, -27.9% (active).
As to `C=CC[Se]C(=O)c1ccccc1OC(C)=O`, the growth in the assay on NCI-H23 lung is -21.6% (active); in the assay on NCI-H226 lung, 28.1%; with NCI-H322M lung, -17% (active); in the assay on HOP-62 NSCLC, -7.57% (active); in the assay on NCI-H460 lung, -13.4% (active); in the assay with HOP-92 NSCLC, 15.2%. For the same compound, the growth in the assay on NCI-H522 lung was 47.1%; in the assay on A549/ATCC NSCLC it was 0.797% (active); with 786-0 renal, -7.14% (active); in the assay on COLO 205 colon, 36%.
On to `COc1cc(C=Nc2cccc(C(=O)O)c2)ccc1N(CCCl)CCCl`, for which the growth was 103% in the assay with NCI-H23 lung; 92.7% in the assay with NCI-H226 lung; 100% in the assay with NCI-H322M lung; 118% with HOP-62 NSCLC; 75.4% in the assay with NCI-H460 lung; 101% in the assay with HOP-92 NSCLC. The growth in the assay on NCI-H522 lung is -3.21% (active); in the assay with A549/ATCC NSCLC, 96.6%; with 786-0 renal, 105%; in the assay on COLO 205 colon, 67.1%.
In the case of `CC(C)(NC(=O)O[C@@H]1CN2CCC1CC2)c1csc(-c2ccc(F)cc2)n1`, the growth with NCI-H23 lung is 96.3%; in the assay with NCI-H226 lung, 89.9%; with NCI-H322M lung it was 98.9%; with HOP-62 NSCLC, 99.4%; in the assay with NCI-H460 lung, 101%; in the assay on HOP-92 NSCLC, 98%. The growth in the assay on NCI-H522 lung is 95.4%; in the assay with A549/ATCC NSCLC it was 101%; in the assay on 786-0 renal, 99.3%; in the assay on COLO 205 colon, 111%.
As to `CN1C(=O)C(=Cc2cn(CCCCCCn3c4ccccc4c(=O)c4ccccc43)c3ccccc23)C(=O)N(C)C1=O`, the growth with NCI-H23 lung was 79.9%; in the assay on NCI-H226 lung, -20.8% (active); in the assay with NCI-H322M lung, 99.4%; in the assay with HOP-62 NSCLC, 89.1%; in the assay on NCI-H460 lung it was 85.1%; in the assay with HOP-92 NSCLC, 97.5%. Also, the growth in the assay with NCI-H522 lung is 94.9%; in the assay on A549/ATCC NSCLC, 103%; in the assay on 786-0 renal, 97.4%; in the assay with COLO 205 colon, 102%.
Regarding `CC1(C)N=C(N)N=C(N)N1c1ccc(OCCCNC(=O)Nc2ccc(S(=O)(=O)F)cc2)c(Cl)c1`, the growth with NCI-H23 lung was 27.3%; in the assay on NCI-H226 lung it was 40.1%; in the assay on NCI-H322M lung it was 52.5%; in the assay on HOP-62 NSCLC, 49%; in the assay with NCI-H460 lung, 14.4%; in the assay on HOP-92 NSCLC, 78.6%. In addition, the growth in the assay on NCI-H522 lung was 21.5%; in the assay on A549/ATCC NSCLC, 18%; in the assay with 786-0 renal, 27.5%; with COLO 205 colon it was 31.5%.
`CC1(C)N=C(N)N=C(N)N1c1ccc(CCCCc2ccc(Cl)c(S(=O)(=O)F)c2)c(Cl)c1`: the growth with NCI-H23 lung was 20.4%; with NCI-H226 lung, 44.2%; in the assay on NCI-H322M lung it was 45.5%; in the assay with HOP-62 NSCLC it was 18.1%; in the assay on NCI-H460 lung, 16.3%; in the assay with HOP-92 NSCLC it was -0.0536% (active). Further, the growth with NCI-H522 lung was -14.7% (active); in the assay on A549/ATCC NSCLC, 15.4%; in the assay with 786-0 renal it was -20.2% (active); in the assay on COLO 205 colon, 36.3%.
Turning to `Cc1cc(N(CCCl)CCCl)ccc1/C=N\NC(=O)c1ccncc1`, the growth was 87.8% in the assay with NCI-H23 lung; -7.98% (active) with NCI-H226 lung; 113% in the assay with NCI-H322M lung; 79.4% in the assay with HOP-62 NSCLC; 25.9% in the assay on NCI-H460 lung; 97% in the assay on HOP-92 NSCLC. The growth with NCI-H522 lung was 101%; with A549/ATCC NSCLC, 78.4%; in the assay on 786-0 renal it was 82.5%; in the assay with COLO 205 colon it was 98%.
With `COC(=O)[C@@H](C)C[C@H](Cc1ccccc1)NC(=O)c1nc([C@@H](C[C@H](C(C)C)N(C)C(=O)[C@@H](NC(=O)[C@H]2CCCCN2C)C(C)C)OC(C)=O)sc1C`, the growth was 35% in the assay with NCI-H23 lung; 61.4% in the assay with NCI-H226 lung; 36.3% with NCI-H322M lung; 32.1% in the assay with HOP-62 NSCLC; 4.31% (active) in the assay on NCI-H460 lung; 3.74% (active) with HOP-92 NSCLC. The growth in the assay with NCI-H522 lung was -12.8% (active); in the assay with A549/ATCC NSCLC, 10.6%; in the assay with 786-0 renal it was 4.94% (active); with COLO 205 colon, -36.5% (active).
On to `CCOC(=O)N1CC1`, for which the growth in the assay on NCI-H23 lung is 107%; with NCI-H226 lung, 104%; in the assay with NCI-H322M lung it was 105%; in the assay on HOP-62 NSCLC it was 99.8%; in the assay on NCI-H460 lung it was 107%; in the assay with HOP-92 NSCLC, 53%. Also, the growth was 92.4% in the assay on NCI-H522 lung, 99.9% with A549/ATCC NSCLC, 102% in the assay on 786-0 renal and 91.3% in the assay on COLO 205 colon.
With `COc1cc(C=Nc2cc(Cl)cc(Cl)c2)ccc1N(CCCl)CCCl`, the growth was 80.1% in the assay with NCI-H23 lung; 76.4% in the assay with NCI-H226 lung; 92.8% with NCI-H322M lung; 95.7% in the assay with HOP-62 NSCLC; 13.7% in the assay on NCI-H460 lung; 77.3% in the assay with HOP-92 NSCLC. For the same compound, the growth is -84.3% (active) in the assay with NCI-H522 lung, 91.9% with A549/ATCC NSCLC, 107% in the assay with 786-0 renal and 76.9% in the assay on COLO 205 colon.
Consider `CC(=O)OC[C@]1(C)C=C2C(=O)[C@](C)(O)C3(CC3)C(C)=C2[C@H]1O`, for which the growth with NCI-H23 lung was -35.5% (active); with NCI-H226 lung, -15% (active); in the assay on NCI-H322M lung, -23.1% (active); with HOP-62 NSCLC, -29.4% (active); with NCI-H460 lung it was -37.4% (active); with HOP-92 NSCLC, -25.8% (active). The growth in the assay with NCI-H522 lung is -52.5% (active); with A549/ATCC NSCLC, -21.4% (active); in the assay on 786-0 renal, -46.2% (active); in the assay with COLO 205 colon, -33.5% (active).

The values above are taken from PubChem BioAssay (NCI).
